# Reference: ChEMBL document CHEMBL2218924, “A broad activity screen in support of a chemogenomic map for kinase signalling research and drug discovery” (Biochem J, 2013)
# Assays:
# [1] = target: T1, Tyrosine-protein kinase Mer (Homo sapiens) (UniProt Q12866); conditions: at 1 µM
# T1 sequence (whole entry): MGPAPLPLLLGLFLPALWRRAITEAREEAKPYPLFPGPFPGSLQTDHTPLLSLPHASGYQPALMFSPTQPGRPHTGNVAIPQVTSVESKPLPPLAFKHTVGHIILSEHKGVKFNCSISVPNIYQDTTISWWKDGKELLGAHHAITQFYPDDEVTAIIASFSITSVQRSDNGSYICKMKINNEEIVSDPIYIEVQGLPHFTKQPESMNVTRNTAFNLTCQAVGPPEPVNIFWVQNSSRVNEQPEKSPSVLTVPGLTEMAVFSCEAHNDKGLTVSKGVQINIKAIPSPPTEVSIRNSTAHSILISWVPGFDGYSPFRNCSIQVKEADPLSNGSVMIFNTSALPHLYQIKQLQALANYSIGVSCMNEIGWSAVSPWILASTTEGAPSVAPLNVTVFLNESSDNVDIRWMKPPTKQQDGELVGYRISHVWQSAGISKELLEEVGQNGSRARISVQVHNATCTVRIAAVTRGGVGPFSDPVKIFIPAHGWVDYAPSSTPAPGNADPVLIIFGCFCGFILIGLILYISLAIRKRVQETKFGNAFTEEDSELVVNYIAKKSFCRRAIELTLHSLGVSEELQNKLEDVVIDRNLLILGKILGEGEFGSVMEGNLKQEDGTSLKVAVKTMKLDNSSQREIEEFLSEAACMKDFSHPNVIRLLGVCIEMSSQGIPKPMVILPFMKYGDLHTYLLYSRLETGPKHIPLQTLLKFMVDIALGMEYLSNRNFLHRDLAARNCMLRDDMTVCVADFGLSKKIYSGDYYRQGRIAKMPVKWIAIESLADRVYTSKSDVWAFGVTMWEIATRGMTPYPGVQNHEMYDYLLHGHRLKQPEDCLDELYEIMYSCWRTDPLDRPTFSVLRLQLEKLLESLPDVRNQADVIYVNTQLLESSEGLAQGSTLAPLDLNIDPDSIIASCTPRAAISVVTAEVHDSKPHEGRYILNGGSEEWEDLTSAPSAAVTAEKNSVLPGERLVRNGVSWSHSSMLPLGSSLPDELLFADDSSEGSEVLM
# [2] = target: T1, Tyrosine-protein kinase Mer (Homo sapiens); conditions: at 10 µM
# [3] = target: Hepatocyte growth factor receptor (Homo sapiens) (UniProt P08581); conditions: at 1 µM
# [4] = target: Hepatocyte growth factor receptor (Homo sapiens) (UniProt P08581); conditions: at 10 µM
# [5] = target: MAP kinase-interacting serine/threonine-protein kinase 2 (Homo sapiens) (UniProt Q9HBH9); conditions: at 10 µM
# [6] = target: T2, Muscle, skeletal receptor tyrosine-protein kinase (Homo sapiens) (UniProt O15146); conditions: at 1 µM
# T2 sequence (whole entry): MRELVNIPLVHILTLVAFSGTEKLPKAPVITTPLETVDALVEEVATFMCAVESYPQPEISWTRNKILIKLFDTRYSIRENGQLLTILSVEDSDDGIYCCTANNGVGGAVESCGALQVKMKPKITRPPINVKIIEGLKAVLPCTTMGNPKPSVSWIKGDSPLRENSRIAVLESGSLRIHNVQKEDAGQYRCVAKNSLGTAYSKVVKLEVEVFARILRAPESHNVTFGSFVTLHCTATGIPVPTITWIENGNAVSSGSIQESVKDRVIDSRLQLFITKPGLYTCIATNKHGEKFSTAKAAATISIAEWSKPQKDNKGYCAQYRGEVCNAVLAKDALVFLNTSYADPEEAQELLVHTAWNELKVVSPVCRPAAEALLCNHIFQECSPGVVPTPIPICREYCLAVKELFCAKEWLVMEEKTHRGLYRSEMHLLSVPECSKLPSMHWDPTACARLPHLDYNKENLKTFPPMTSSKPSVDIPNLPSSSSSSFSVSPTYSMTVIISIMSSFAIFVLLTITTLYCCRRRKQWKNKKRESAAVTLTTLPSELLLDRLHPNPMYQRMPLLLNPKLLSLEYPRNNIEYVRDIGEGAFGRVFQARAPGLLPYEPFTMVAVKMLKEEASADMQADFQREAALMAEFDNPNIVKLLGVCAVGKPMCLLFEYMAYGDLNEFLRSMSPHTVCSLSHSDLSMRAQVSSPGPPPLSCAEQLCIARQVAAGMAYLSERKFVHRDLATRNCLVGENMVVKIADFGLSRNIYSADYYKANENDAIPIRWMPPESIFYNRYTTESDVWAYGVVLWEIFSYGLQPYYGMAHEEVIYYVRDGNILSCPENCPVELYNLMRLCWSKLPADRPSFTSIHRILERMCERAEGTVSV
# [7] = target: T2, Muscle, skeletal receptor tyrosine-protein kinase (Homo sapiens); conditions: at 10 µM
# [8] = target: T3, Serine/threonine-protein kinase Nek11 (Homo sapiens) (UniProt Q8NG66); conditions: at 1 µM
# T3 sequence (whole entry): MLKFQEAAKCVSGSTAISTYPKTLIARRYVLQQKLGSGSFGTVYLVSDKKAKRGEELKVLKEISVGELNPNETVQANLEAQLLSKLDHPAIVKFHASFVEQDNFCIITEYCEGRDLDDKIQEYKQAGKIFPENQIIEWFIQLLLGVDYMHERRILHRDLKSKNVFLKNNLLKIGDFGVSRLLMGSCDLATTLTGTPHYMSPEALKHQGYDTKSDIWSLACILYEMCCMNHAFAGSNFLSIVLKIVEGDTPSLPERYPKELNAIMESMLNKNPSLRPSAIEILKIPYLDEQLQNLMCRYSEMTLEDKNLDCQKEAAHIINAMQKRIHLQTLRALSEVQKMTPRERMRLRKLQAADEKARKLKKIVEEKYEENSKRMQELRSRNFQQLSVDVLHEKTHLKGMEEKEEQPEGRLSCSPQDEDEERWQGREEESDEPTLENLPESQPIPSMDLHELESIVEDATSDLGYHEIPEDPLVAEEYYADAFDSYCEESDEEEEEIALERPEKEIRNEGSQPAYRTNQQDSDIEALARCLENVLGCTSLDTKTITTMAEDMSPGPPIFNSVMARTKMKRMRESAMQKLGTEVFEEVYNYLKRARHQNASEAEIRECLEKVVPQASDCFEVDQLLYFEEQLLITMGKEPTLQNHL
# [9] = target: T3, Serine/threonine-protein kinase Nek11 (Homo sapiens); conditions: at 10 µM
# [10] = target: T4, Serine/threonine-protein kinase Nek2 (Homo sapiens) (UniProt P51955); conditions: at 1 µM
# T4 sequence (whole entry): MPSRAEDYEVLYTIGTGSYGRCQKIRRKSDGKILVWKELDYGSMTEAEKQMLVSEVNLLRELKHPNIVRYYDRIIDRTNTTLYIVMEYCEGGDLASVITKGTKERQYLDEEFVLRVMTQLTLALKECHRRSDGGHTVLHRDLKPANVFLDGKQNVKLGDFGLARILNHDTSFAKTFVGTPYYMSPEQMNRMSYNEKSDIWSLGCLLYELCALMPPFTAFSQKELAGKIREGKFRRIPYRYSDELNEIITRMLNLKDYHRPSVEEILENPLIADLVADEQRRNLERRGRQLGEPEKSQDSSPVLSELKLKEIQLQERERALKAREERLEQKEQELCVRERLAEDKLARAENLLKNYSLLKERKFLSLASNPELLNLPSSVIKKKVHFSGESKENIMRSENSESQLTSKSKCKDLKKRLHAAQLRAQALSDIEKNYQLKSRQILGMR
# [11] = target: T4, Serine/threonine-protein kinase Nek2 (Homo sapiens); conditions: at 10 µM
# [12] = target: T5, Serine/threonine-protein kinase Nek3 (Homo sapiens) (UniProt P51956); conditions: at 1 µM
# T5 sequence (whole entry): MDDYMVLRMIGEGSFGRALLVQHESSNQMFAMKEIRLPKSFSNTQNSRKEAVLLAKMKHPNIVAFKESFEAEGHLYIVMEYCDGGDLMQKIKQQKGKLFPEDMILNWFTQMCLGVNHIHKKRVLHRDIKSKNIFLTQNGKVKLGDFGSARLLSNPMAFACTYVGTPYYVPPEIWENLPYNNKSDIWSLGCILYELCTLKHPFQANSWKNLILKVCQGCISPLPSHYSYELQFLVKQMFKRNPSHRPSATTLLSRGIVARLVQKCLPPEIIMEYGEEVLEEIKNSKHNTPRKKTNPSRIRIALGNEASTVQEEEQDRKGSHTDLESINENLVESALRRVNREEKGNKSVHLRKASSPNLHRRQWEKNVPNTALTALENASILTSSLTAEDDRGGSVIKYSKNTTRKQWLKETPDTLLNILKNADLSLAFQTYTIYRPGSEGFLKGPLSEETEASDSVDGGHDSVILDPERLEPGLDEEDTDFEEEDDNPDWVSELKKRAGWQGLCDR
# [13] = target: T5, Serine/threonine-protein kinase Nek3 (Homo sapiens); conditions: at 10 µM
# [14] = target: Serine/threonine-protein kinase tousled-like 2 (Homo sapiens) (UniProt Q86UE8); conditions: at 1 µM
# [15] = target: Serine/threonine-protein kinase tousled-like 2 (Homo sapiens) (UniProt Q86UE8); conditions: at 10 µM
# [16] = target: T6, Testis-specific serine/threonine-protein kinase 1 (Homo sapiens) (UniProt Q9BXA7); conditions: at 1 µM
# T6 sequence (whole entry): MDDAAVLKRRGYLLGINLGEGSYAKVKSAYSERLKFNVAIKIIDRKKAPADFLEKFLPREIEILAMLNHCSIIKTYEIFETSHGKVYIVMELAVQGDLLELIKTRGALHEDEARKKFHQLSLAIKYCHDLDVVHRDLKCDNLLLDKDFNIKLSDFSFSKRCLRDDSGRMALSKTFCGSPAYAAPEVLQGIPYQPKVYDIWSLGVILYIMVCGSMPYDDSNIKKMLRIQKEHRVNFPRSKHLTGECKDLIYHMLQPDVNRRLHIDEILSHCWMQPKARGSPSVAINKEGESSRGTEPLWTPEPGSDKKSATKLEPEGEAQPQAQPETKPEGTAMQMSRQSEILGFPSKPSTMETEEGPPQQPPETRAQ
# [17] = target: T6, Testis-specific serine/threonine-protein kinase 1 (Homo sapiens); conditions: at 10 µM
# [18] = target: T7, Testis-specific serine/threonine-protein kinase 2 (Homo sapiens) (UniProt Q96PF2); conditions: at 1 µM
# T7 sequence (whole entry): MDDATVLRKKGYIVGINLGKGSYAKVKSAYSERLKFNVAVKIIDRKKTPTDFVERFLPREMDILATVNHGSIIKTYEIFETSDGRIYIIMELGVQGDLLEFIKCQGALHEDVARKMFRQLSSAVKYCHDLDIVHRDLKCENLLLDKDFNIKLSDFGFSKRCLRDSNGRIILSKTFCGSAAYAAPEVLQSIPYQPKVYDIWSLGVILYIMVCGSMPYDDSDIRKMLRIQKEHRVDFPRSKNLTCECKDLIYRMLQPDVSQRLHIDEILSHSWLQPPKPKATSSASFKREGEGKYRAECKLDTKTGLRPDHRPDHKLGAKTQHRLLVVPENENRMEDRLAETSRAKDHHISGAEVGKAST
# [19] = target: T7, Testis-specific serine/threonine-protein kinase 2 (Homo sapiens); conditions: at 10 µM
# [20] = target: MAP kinase-interacting serine/threonine-protein kinase 2 (Homo sapiens) (UniProt Q9HBH9); conditions: at 1 µM
# Serine/threonine-protein kinase tousled-like 2 (Homo sapiens), sequence (Q86UE8 whole entry, looked up): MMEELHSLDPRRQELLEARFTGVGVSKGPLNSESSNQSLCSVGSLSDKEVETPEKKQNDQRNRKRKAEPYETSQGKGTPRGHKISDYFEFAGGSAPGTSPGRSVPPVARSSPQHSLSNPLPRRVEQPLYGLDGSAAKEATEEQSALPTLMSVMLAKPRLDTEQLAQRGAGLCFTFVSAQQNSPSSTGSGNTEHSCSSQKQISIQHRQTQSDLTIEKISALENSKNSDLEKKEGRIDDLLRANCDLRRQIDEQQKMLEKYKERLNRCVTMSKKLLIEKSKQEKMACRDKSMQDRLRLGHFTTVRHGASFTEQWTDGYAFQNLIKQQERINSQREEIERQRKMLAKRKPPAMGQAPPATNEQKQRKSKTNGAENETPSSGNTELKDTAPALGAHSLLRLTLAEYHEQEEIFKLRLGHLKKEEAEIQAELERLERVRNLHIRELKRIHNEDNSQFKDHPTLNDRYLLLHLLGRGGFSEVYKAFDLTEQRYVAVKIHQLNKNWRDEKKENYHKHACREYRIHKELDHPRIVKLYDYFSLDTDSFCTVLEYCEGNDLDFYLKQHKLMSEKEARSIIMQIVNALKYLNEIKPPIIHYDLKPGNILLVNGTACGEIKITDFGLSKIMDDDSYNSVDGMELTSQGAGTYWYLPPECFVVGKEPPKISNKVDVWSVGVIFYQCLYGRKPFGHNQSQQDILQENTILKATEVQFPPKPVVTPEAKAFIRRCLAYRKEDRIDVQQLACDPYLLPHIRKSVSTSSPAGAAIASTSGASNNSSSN
# MAP kinase-interacting serine/threonine-protein kinase 2 (Homo sapiens), sequence (Q9HBH9 whole entry, looked up): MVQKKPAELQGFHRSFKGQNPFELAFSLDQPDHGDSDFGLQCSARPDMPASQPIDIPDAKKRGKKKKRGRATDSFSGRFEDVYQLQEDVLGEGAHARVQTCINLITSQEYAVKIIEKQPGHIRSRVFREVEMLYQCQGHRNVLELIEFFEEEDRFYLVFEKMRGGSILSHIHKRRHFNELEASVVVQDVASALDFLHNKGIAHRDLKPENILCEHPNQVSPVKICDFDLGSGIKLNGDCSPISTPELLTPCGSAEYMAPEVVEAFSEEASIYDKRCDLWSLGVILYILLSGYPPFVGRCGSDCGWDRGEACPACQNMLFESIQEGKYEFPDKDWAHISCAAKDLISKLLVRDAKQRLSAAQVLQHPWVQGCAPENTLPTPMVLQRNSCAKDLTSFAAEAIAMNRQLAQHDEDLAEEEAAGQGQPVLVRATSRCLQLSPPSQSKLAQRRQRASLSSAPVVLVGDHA
# Hepatocyte growth factor receptor (Homo sapiens), sequence (P08581 whole entry): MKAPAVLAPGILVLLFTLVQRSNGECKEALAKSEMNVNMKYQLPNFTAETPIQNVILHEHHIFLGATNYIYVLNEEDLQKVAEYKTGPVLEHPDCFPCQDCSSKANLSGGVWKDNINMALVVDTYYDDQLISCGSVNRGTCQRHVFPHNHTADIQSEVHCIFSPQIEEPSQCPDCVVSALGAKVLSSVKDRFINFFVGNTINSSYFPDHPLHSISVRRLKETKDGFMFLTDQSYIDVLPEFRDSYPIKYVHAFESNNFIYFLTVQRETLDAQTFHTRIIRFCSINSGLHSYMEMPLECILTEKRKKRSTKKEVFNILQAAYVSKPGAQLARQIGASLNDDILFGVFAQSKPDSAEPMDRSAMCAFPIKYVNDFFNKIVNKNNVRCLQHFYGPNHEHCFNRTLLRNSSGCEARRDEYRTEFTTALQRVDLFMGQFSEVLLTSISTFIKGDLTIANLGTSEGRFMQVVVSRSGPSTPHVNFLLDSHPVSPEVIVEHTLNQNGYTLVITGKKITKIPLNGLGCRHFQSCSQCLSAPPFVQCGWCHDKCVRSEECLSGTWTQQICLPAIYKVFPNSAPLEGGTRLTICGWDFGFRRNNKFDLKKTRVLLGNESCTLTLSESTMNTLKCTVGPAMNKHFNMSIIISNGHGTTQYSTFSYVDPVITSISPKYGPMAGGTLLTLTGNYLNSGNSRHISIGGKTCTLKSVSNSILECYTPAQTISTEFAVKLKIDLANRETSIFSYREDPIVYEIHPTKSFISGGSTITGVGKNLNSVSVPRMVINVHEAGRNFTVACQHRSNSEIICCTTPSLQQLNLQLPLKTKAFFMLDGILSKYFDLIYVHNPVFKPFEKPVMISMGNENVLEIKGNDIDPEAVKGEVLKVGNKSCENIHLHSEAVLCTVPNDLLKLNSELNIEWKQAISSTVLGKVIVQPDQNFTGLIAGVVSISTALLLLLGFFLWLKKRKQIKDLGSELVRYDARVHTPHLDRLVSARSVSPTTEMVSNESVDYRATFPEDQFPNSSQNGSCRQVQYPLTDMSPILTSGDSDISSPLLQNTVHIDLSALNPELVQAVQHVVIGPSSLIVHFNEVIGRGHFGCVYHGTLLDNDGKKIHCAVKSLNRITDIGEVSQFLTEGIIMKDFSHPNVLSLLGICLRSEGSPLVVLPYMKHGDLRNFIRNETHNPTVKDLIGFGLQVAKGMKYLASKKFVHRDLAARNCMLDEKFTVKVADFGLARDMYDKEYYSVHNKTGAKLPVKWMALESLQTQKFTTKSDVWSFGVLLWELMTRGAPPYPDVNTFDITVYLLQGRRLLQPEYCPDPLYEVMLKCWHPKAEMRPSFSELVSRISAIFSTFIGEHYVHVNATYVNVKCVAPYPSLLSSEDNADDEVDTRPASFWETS
smiles,measurement,setting,value
CC(C)[C@H](CO)Nc1nc(Nc2cccc(Cl)c2)c2ncn(C(C)C)c2n1,residual activity,[1],26%
same,residual activity,[2],0%
same,residual activity,[3],83%
same,residual activity,[4],73%
same,residual activity,[5],98%
same,residual activity,[6],48%
same,residual activity,[7],5%
same,residual activity,[8],59%
same,residual activity,[9],38%
same,residual activity,[10],90%
same,residual activity,[11],53%
same,residual activity,[12],84%
same,residual activity,[13],89%
same,residual activity,[14],100%
same,residual activity,[15],81%
same,residual activity,[16],97%
same,residual activity,[17],72%
same,residual activity,[18],94%
same,residual activity,[19],79%
COc1cc2ncnc(Nc3ccc(NC(=O)c4ccccc4)cc3)c2cc1OC,residual activity,[18],106%
C[S+]([O-])c1ccc(-c2nc(-c3ccc(F)cc3)c(-c3ccncc3)[nH]2)cc1 (centres undefined),residual activity,[1],117%
same,residual activity,[2],105%
same,residual activity,[3],123%
same,residual activity,[4],68%
same,residual activity,[20],103%
same,residual activity,[5],87%
same,residual activity,[6],143%
same,residual activity,[7],95%
same,residual activity,[8],90%
same,residual activity,[10],114%
same,residual activity,[11],118%
same,residual activity,[12],104%
same,residual activity,[13],104%
same,residual activity,[14],113%
same,residual activity,[15],109%
same,residual activity,[16],106%
same,residual activity,[17],94%
same,residual activity,[18],94%
same,residual activity,[19],100%
CC(C)(C)n1nc(Cc2cccc3ccccc23)c2c(N)ncnc21,residual activity,[18],104%
O=c1cc(N2CCOCC2)oc2c1ccc1ccccc12,residual activity,[18],95%
COc1ccc(Cl)cc1NC(=O)Nc1cc(C)nc2ccccc12,residual activity,[18],100%
NC(=O)c1ccc2[nH]c(-c3ccc(Oc4ccc(Cl)cc4)cc3)nc2c1,residual activity,[18],98%
CCN1/C(=C/C(C)=O)Sc2ccc(OC)cc21,residual activity,[18],77%
O=c1[nH]c2ccccc2n1C1CCN(Cc2ccc(-c3nc4cc5[nH]cnc5cc4nc3-c3ccccc3)cc2)CC1,residual activity,[1],112%
same,residual activity,[2],51%
same,residual activity,[3],93%
same,residual activity,[4],88%
same,residual activity,[20],97%
same,residual activity,[5],67%
same,residual activity,[6],105%
same,residual activity,[7],84%
same,residual activity,[8],75%
same,residual activity,[9],88%
same,residual activity,[10],86%
same,residual activity,[11],84%
same,residual activity,[12],111%
same,residual activity,[14],104%
same,residual activity,[15],84%
same,residual activity,[16],97%
same,residual activity,[17],54%
same,residual activity,[18],106%
same,residual activity,[19],45%
O=C1c2ccccc2-c2nc3nnnn3nc21,residual activity,[1],124%
same,residual activity,[2],103%
same,residual activity,[3],127%
same,residual activity,[4],133%
same,residual activity,[20],100%
same,residual activity,[5],75%
same,residual activity,[6],131%
same,residual activity,[7],105%
same,residual activity,[12],116%
same,residual activity,[13],102%
CN[C@@H]1C[C@H]2O[C@@](C)([C@@H]1OC)n1c3ccccc3c3c4c(c5c6ccccc6n2c5c31)C(=O)NC4,residual activity,[12],105%
same,residual activity,[13],67%
same,residual activity,[14],1%
same,residual activity,[15],1%
O=c1c2ccccc2[nH]c(=S)n1CCN1CCC(=C(c2ccc(F)cc2)c2ccc(F)cc2)CC1,residual activity,[18],96%
O=C1c2ccccc2-[n+]2ccc3c([nH]c4ccccc43)c21,residual activity,[18],98%
